# Source: PubChem BioAssay
# Most compounds without a hit are left out; they make up all but 17% or so of the library.
# TDP1 cell noCPT: qHTS for Inhibitors of human tyrosyl-DNA phosphodiesterase 1 (TDP1): qHTS in cells in absence of CPT | Potency, µM (series often up to 46.2 µM), without a hit: top-dose activity change, negative = growth inhibition, actives largely listed as inhibitors | DT40 Tdp1-/- hTDP1 cells, no CPT, ATP luminescence, 48 h | 420,000 compounds, 15% hits | AID 686978, 2013; also: % is scaled to controls: 0 for no effect and ±100 for the full control effect; nearly all actives have a fitted effect of over 55% in size
#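 No-CPT arm: Tdp1-/-;hTDP1 DT40 cells (400/well) plus compounds, incubated ≥48 hr at 37 °C. Readout CellTiter-Glo luminescence.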
# TDP1 cell CPT: DT40-hTDP1 cell growth loss with CPT; chicken DT40 Tdp1-/-;hTDP1 cells + 20 nM CPT, ATP luminescence, 48 h; Potency, µM (highest dose often 46.2 µM), for the others: top-dose activity change, negative = growth inhibition, hits mostly inhibitors; 420,000 compounds, 12% hits; AID 686979; also: % is scaled to controls: 0 for no effect and ±100 for the full control effect; nearly all actives have a fitted effect of over 55% in size
#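 Chicken DT40 Tdp1-/- cells complemented with human TDP1, 400 cells/well, exposed to compounds plus 20 nM camptothecin for at least 48 h at 37 C; viability read as ATP content by CellTiter-Glo luminescence.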
# HepG2 tox: kills HepG2 cells in TGF-b inhibitor counter-screen; HepG2 CAGA-GFP viability, ATP luminescence, 18 h; Potency, µM (top dose mostly 46.1 µM), inactives show at the highest dose activity change, negative = cytotoxicity, most hits filed as cytotoxic; 410,000 compounds, 0.76% hits
#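 CellTiter-Glo luminescence gave cytotoxicity after 18 hours at 37 degrees C. The cells were HepG2 CAGA-GFP in 1% FBS DMEM, stimulated with 500 pg/mL TGF-beta after compound addition. %Activity was normalised to no-cell wells (complete cell-killing) and DMSO (no toxicity), and curves were fitted and classified.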
# S2 tox: reduces viability in counter-screen for ATXN expression inhibitors; 400,000 compounds, 0.49% hits; Potency, µM (series often up to 56.7 µM), actives largely listed as cytotoxic; AID 651635; S2 cells (HEK-293 line with an ATXN2-luciferase reporter) viability, CellTiter-Fluor protease fluorescence, 24 h; also: nearly all actives have a fitted effect of over 40% in size
# TGFb SMAD3 inh: inhibitors of TGF-b signaling; 410,000 compounds, 1.2% hits; Potency, µM (top dose mostly 46.1 µM), without a hit: top-dose activity, negative = inhibition, most hits filed as inhibitors; AID 588855; HepG2 CAGA-GFP TGF-b/SMAD3 reporter, GFP fluorescence, 18 h; TGF-beta stimulated, 500 pg/mL final; also: % is scaled to controls: 0 for no effect and ±100 for the full control effect; nearly all actives have a fitted effect of over 65% in size
#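 HEPG2 CAGA-GFP, 1000 cells/well; 2 h settle, 37 C; cpd via pin tool; TGF-b 500 pg/mL final; 18 h, 37 C; GFP imaging ex488/em500-530; %Activity normalised to -TGF-b and +DMSO controls; CRC fit, curve class.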
# ATXN2 expr inh: reduces ATXN2 reporter expression in HEK-293 cells; Potency, µM (highest dose often 57 µM), for the others: at the highest dose activity change, negative = inhibition, most hits filed as inhibitors; 360,000 compounds, 0.72% hits; HEK-293 ATXN2-luciferase reporter, luminescence, 24 h; also: % is scaled to controls: 0 for no effect and ±100 for the full control effect; nearly all actives have a fitted effect of over 55% in size
#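 ATXN2-luciferase reporter cells (luciferase flanked by upstream and downstream ATXN2 gene portions) were treated 24 h at 37 °C with compounds at up to 57 uM. SteadyGlo luminescence gave expression; GF-AFC fluorescence gave viability.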
# The depositor's hits bear a star; i = inactive; ? = inconclusive; . = no result shown; [ ] = dose if it differs, or a comment. Calls follow the shape of the dose curve; as a rule, active = well fitted curve in the direction sought with a large enough effect; inconclusive = small, poorly fitted or top-dose-only effect, or another doubt; inactive = no such curve, though single readings can be large; an effect the other way counts as inactive or inconclusive. Potency is read from the fitted curve at half-maximal effect.
SMILES,TDP1 cell noCPT,TDP1 cell CPT,HepG2 tox,S2 tox,TGFb SMAD3 inh,ATXN2 expr inh
COc1cccc(C2c3[nH]c4ccccc4c3C[C@H]3C(=O)N(CCCCCO)CC(=O)N23)c1 (stereo partly specified),-8%,-18%,-4%,i,0%,-24%
CN(CC(=O)Nc1cccc(F)c1)C(=O)CCN1C(=O)C2CC=CCC2C1=O (stereo unspecified),-5%,-18%,-6%,i,0%,3%
O=c1c2c(nc3c(-c4ccc(Cl)cc4)c[nH]n13)CCCC2,4µM*,3.5µM*,-22%,?,?,16µM*
CC(=O)Nc1c2c(nn1-c1ccccc1)CSC2,1%,3%,38%,i,32%,.
CN1CCN(S(=O)(=O)c2ccc(Sc3nnnn3-c3ccccc3)c([N+](=O)[O-])c2)CC1,3.3µM*,2.9µM*,-48%,.,?,?
O=C(NCc1nnc2n1CCN(C(=O)/C=C/c1ccccc1)CC2)c1cccc(F)c1,-12%,-5%,.,i,.,.
CCN(CC)C(=O)CSc1nc2ccccc2c(=O)n1CCC(=O)NCCc1ccc(OC)c(OC)c1,-26%,-14%,14%,?,14%,-25%
Cc1ccccc1CNC1CCCCC1,-15%,-3%,-3%,i,-6%,2%
O=C(Nc1cccc(C(=O)N2CCN(c3cccc(Cl)c3)CC2)c1)c1ccccc1,26µM*,16µM*,-10%,?,-17%,.
O=C(CCCN1C(=O)C2CCCCN2C1=O)N1CCN(c2ccc([N+](=O)[O-])cc2)CC1 (stereo unspecified),23µM*,?,0%,i,-28%,-9%
CCCCNc1nc(-c2ccccc2)c(C(=O)OCC)cc1C#N,23µM*,?,-2%,i,?,-8%
Cc1cccc(C(=O)OCC(=O)c2csc(N3CCCCC3)n2)c1[N+](=O)[O-],?,?,-3%,?,2%,.
COc1ccc(N2C(=S)N=C(Nc3cccc(C)c3)C23CCCCC3)cc1,-26%,6.5µM*,-15%,i,2%,-7%
COc1ccc(CNC(=O)N2[C@H]3CC[C@@H]2C=C(c2ccc(F)cc2OCc2ccccc2)C3)cc1OC,7.3µM*,8.2µM*,-1%,?,7%,64%
C/C(=N\NC(=O)C(C)n1nc(C)c([N+](=O)[O-])c1C)c1ccccc1O (stereo unspecified),1.8µM*,4.1µM*,-20%,i,?,16µM*
COc1ccc2nc(NC(=O)C3CCN(S(=O)(=O)c4cnc[nH]4)CC3)sc2c1,-16%,-29%,-22%,i,2%,-6%
COc1ccc(C2CC(c3ccccc3Br)=NN2c2ccc(S(N)(=O)=O)cc2)cc1 (stereo unspecified),-16%,-16%,13µM*,i,?,?
Cc1cccc(NC(=S)NCCc2ccccn2)c1,-19%,-10%,-7%,?,-6%,2%
Cc1ccc(CNC(=O)c2cc3sccc3n2Cc2ccc(F)cc2)cc1,?,?,-35%,i,?,-8%
COc1cc(CN2CCC(C(=O)NCC(C)(C)CN(C)C)CC2)ccc1OCc1ccccc1,?,6.5µM*,-51%,?,-14%,.
Cc1cccc(Cn2c(O)c(N=NC(=S)Nc3ccccc3F)c3ccccc32)c1,7.3µM*,7.3µM*,-2%,i,-2%,.
O=C(c1cccs1)c1coc2ccc(O)c(CN3CCOCC3)c12,?,?,-9%,i,-12%,-4%
CC(C(=O)NC1CCCCC1)N1CCN(S(=O)(=O)c2cccs2)CC1 (stereo unspecified),-6%,-17%,-10%,i,-13%,13%
COc1ccccc1NC(=O)C(=O)N/N=C(\C)CC(=O)Nc1ccccc1C(F)(F)F,-13%,4%,-9%,i,-3%,-1%
COc1cccc(CNc2nc3cc(-c4ccc(OC)c(OC)c4)sc3c(=O)n2C)c1,-16%,-7%,-3%,i,2%,-5%
SMILES,TDP1 cell noCPT,TDP1 cell CPT,HepG2 tox,S2 tox,TGFb SMAD3 inh,ATXN2 expr inh
Cc1ccc(Cl)cc1NC(=O)CSCc1cnn(-c2ccccc2)c1-n1cccc1,16µM*,16µM*,-36%,.,.,.
CC(=O)N=Nc1[nH]c(N)c2ccccc12,0%,17%,-18%,i,-2%,1%
COc1cc(/C=C/C(=O)OCC(=O)N2CCC(C)CC2)ccc1O,-15%,-10%,-32%,i,-8%,-7%
N/C(=N\c1nc2c(c(=O)[nH]1)CCC2)Nc1cccc(Cl)c1,26µM*,21µM*,-4%,i,2%,-17%
CC(C)COc1ccc(C(=O)OCCN2CCCCC2)cc1,-20%,-2%,-2%,i,-1%,12%
COc1cc2c(cc1OC)CN(C(=O)CSC1=NCCS1)CC2,21µM*,?,-11%,?,-14%,.
CC(=O)Nc1ccc(Nc2nnc(-c3ccc(C)c(S(N)(=O)=O)c3)c3ccccc23)cc1,0%,-13%,-8%,i,-16%,-28%
Cc1ccc(NC(=O)c2c(NC(=O)Cc3ccccc3)sc3c2CCCC3)cc1,?,?,-10%,i,6%,3%
Cc1cccc(C)c1NC(=S)NC(C)CCc1ccccc1 (stereo unspecified),16µM*,?,-16%,i,-1%,-7%
COc1ccc(N2CCN(C(CNC(=O)C(=O)NCCCn3ccnc3)c3ccco3)CC2)cc1 (stereo unspecified),17%,-10%,-13%,i,-6%,-2%
CCOc1ccc(NC(=S)Nc2ccc(OC)cc2)cc1,-26%,-6%,0%,i,?,-14%[11.3 µM]
